# Measurements from PubChem BioAssay (NCATS).
# Values joined by “and” are separate entries in the source; they are usually repeats but may differ in a detail not shown here. Equal values may be shown once. Records with an inconclusive call do not appear. Active and inactive are the calls of the source. The call rests on the fitted dose curve; in most records, active means well fitted curve in the direction sought with a large enough effect; inconclusive means small, poorly fitted or top-dose-only effect, or another doubt; inactive means no such curve, though single readings can be large or run the other way.
# Test: qHTS Assay for Identifying Gametocytocidal Compounds (AID 743244);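 on max response: actives lower the fluorescent signal which means gametocytes are killed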
# Conditions: P. falciparum 3D7 stage III-V gametocytes, alamarBlue, 72 h; max response: hits give low values
# Procedure, shortened: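 Stage III-V P. falciparum 3D7 gametocytes, 20,000 per well, were exposed to compounds for 72 h at 37C, 5% CO2. AlamarBlue was then added for 24 h and viability was read as fluorescence at Ex 525/Em 598 nm.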
# On the % scale 0 is the no-effect control and ±100 the full control effect; potency means the concentration at half of the fitted maximal effect.
SMILES,max response,Potency
C/C=C/c1ccc(OC)cc1,16% (inactive),
CC1(C)O[C@@H]2C[C@H]3[C@@H]4C[C@H](F)C5=CC(=O)C=C[C@]5(C)[C@H]4[C@@H](O)C[C@]3(C)[C@]2(C(=O)CO)O1,-4.1% (inactive),
CCN(CCCCOC(=O)c1ccc(OC)c(OC)c1)C(C)Cc1ccc(OC)cc1 (configuration not stated),14.8% (inactive),
O=C(OCCOCCO)c1ccccc1Nc1cccc(C(F)(F)F)c1,12.2% (inactive),
NC(=O)c1cc[n+](CC2=C(C(=O)[O-])N3C(=O)[C@@H](NC(=O)Cc4cccs4)[C@H]3SC2)cc1,1.11% (inactive),
Oc1cc(O)c2c(c1)O[C@H](c1ccc(O)c(O)c1)[C@H](O)C2,2.48% (inactive),
OC(CCN1CCCCC1)(c1ccccc1)c1ccccc1,13.3% (inactive),
O=c1[nH]c(=O)n([C@H]2CCCO2)cc1F,-0.456% (inactive),
CC1(C)O[C@@H]2C[C@H]3[C@@H]4CCC5=CC(=O)CC[C@]5(C)[C@@]4(F)[C@@H](O)C[C@]3(C)[C@]2(C(=O)CCl)O1,,8.91 µM (active)
CCCCC1=NC2(CCCC2)C(=O)N1Cc1ccc(-c2ccccc2-c2nn[nH]n2)cc1,1.29% (inactive),
Cc1cccc(C)c1NC(=O)CN1CCN(CCCC(c2ccc(F)cc2)c2ccc(F)cc2)CC1,0.546% (inactive),
CCN(CC)C(=O)/C(C#N)=C/c1cc(O)c(O)c([N+](=O)[O-])c1,-6.8% (inactive),
Cc1ccnc(NS(=O)(=O)c2ccc(N)cc2)n1,9.97% (inactive),
O=C1OC2(c3ccc(O)cc3Oc3cc(O)ccc32)c2ccccc21,-13.2% (inactive) and 24.2% (inactive),
COc1cc2c(cc1OC)C(=O)C(CC1CCN(Cc3ccccc3)CC1)C2 (configuration not stated),3.63% (inactive),
CCCCCCCCCCCCCCCC[N+](C)(C)CC,,14.1 µM (active)
CN=C(NC#N)Nc1ccc(C2=NNC(=O)CC2C)cc1 (configuration not stated),-3.79% (inactive),
CCC(=O)c1c(O)cc(O)cc1O,19% (inactive),
Cc1c(C(C)C)c(=O)n(-c2ccccc2)n1C,39.2% (inactive),

SMILES,max response,Potency
Cc1c(C)n(CCN(C)C)c2ccc(C(=O)OCCN(C)C)cc12,8.04% (inactive),
CCOC(=O)n1ccn(C)c1=S,21.8% (inactive),
CC(=O)OCC(=O)[C@@]12OC(C)(C)O[C@@H]1C[C@H]1[C@@H]3C[C@H](F)C4=CC(=O)C=C[C@]4(C)[C@@]3(F)[C@@H](O)C[C@@]12C,1.24% (inactive),
C[n+]1c2cc(N)ccc2cc2ccc(N)cc21 (tested in a mixture with another compound),,7.94 µM (active)
CCOC(=O)/C=C(C)/C=C/C=C(C)/C=C/c1c(C)cc(OC)c(C)c1C,14.1% (inactive),
COc1cc(N)c(Cl)cc1C(=O)NC1CCN(CCCOc2ccc(F)cc2)CC1OC (configuration not stated),-0.854% (inactive),
CN(C(=O)CN(CCO)CC(=O)N(C)C(C)(C)Cc1ccccc1)C(C)(C)Cc1ccccc1,-1.55% (inactive),
CCOC(=O)c1cccc(N)c1,-5.91% (inactive),
CCC(C(=O)OCCN(CC)CC)c1ccccc1 (configuration not stated),-1.81% (inactive),
OC[C@H]1O[C@@H](n2cnc3c(=S)nc[nH]c32)[C@H](O)[C@@H]1O,-4.52% (inactive),
C[C@@H]1C[C@H]2[C@@H]3C[C@H](F)C4=CC(=O)C(Cl)=C[C@]4(C)[C@@]3(F)[C@@H](O)C[C@]2(C)[C@@]1(O)C(=O)CO,5.34% (inactive),
CCOC(=O)OC(C)OC1=C(C(=O)Nc2ccccn2)N(C)S(=O)(=O)c2ccccc21 (configuration not stated),-4.24% (inactive),
Cc1c(N(C)CS(=O)(=O)O)c(=O)n(-c2ccccc2)n1C,18.3% (inactive),
O=C1OCCN1/N=C/c1ccc([N+](=O)[O-])o1,2.02% (inactive),
Cc1cc(O)c(C(C)C)cc1Cl,-3.92% (inactive),
CC1(C)O[C@@H]2C[C@H]3[C@@H]4C[C@H](F)C5=CC(=O)CC[C@]5(C)[C@H]4[C@@H](O)C[C@]3(C)[C@]2(C(=O)CO)O1,1.24% (inactive),
CCN(CC)CCNC(=O)COc1ccc(Cl)cc1,-6.47% (inactive),
O=C(N/N=C/c1ccccc1O)c1ccncc1,-7.05% (inactive),
